# In PubChem BioAssay (Tox21):
# Records with an inconclusive call do not appear. Values without a mark were called inactive. The source made the active and inactive calls. Calls come from the whole dose curve; as a rule, active = well fitted curve in the direction sought with a large enough effect in the repeat runs; inconclusive = weak or mixed curves; inactive = no such curve, though single readings can be large; an effect the other way counts as inactive or inconclusive.
# Target: Voltage-gated inwardly rectifying potassium channel KCNH2 (Homo sapiens) (UniProt Q12809)
# Test: Human Ether-a-go-go-Related Gene (hERG) channel small molecule antagonists: fluorescence cell-based qHTS assay (AID 1671200);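 note: hERG-expressing U2OS cells given a thallium stimulus after FluxOR II dye loading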
# Conditions: hERG-U2OS cells, FluxOR thallium flux fluorescence; series mostly up to 76.8 µM; activity change, negative = inhibition: at the top concentration
# Method in brief: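 First, 1000 cells per well are seeded and cultured overnight at 37 C. Next, FluxOR II dye is loaded for 1 h at room temperature, protected from light. After 10 more minutes, stimulus is added and fluorescence is read.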
# % is set by controls: 0 for no effect and ±100 for the full control effect.
# Note: nearly all actives have a fitted effect of over 50% in size.
# Sequence of Voltage-gated inwardly rectifying potassium channel KCNH2 (Homo sapiens) (Q12809 whole entry, looked up): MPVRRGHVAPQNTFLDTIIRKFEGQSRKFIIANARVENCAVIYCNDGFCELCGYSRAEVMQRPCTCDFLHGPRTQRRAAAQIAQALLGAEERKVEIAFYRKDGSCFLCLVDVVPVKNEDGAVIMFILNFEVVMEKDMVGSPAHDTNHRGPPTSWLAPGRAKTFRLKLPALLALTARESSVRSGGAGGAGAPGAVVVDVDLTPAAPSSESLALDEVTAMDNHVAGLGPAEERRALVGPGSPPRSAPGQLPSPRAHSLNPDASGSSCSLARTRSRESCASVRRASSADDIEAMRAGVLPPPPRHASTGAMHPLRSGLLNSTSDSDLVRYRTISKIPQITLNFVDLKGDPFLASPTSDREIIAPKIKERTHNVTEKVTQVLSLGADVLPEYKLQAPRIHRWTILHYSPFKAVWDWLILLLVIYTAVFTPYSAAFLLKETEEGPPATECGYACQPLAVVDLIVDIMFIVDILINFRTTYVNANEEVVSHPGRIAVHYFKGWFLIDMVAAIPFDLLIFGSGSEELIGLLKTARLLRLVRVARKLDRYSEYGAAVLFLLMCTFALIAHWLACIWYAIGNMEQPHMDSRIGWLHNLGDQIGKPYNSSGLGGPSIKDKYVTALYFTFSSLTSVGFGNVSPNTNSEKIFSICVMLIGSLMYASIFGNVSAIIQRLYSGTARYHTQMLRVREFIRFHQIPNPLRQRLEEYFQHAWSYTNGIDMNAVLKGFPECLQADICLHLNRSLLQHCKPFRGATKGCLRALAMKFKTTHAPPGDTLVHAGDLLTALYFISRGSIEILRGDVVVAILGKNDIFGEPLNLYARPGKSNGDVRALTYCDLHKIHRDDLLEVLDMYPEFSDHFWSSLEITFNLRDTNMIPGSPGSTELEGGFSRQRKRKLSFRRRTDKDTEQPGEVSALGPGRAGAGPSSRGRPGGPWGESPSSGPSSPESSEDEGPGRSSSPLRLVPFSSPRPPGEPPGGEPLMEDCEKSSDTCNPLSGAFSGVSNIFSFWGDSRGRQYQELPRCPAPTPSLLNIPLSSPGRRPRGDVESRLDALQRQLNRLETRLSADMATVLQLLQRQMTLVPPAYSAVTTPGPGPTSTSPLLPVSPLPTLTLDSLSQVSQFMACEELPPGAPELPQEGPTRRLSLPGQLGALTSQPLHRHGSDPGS
row,SMILES,"activity change, negative = inhibition"
1,O=C(O)c1cc(Cl)cc(Cl)c1O,4.87%
2,CCN(CC)CCNC(=O)c1cc(Cl)c(N)cc1OC,-7.52% [at 35.3 µM]
3,CCOc1ncc(F)c(=O)[nH]1,2.26% [at 35.3 µM]
4,CCCC(=O)OC(=O)CCC,2.9%
5,CCOCCC(=O)OCC,4.32%
6,CCCCCCCC/C=C\CCCCCCCC(=O)OCCO,-16.6%
7,C=CC(=O)NC(C)C,0.758%
8,CCCCCCCCCCCC(=O)OCC(O)CO (stereo not drawn),-5.93%
9,COc1ccc(C)cc1,0.083%
10,C=Cc1ccc(OC(C)=O)cc1,0.222%
11,CC1C(C)(C)C2=C(C(=O)CCC2)C1(C)C (stereo not drawn),-7.35%
12,CCCCCCOC(=O)CCCCC,5.34%
13,CCCCCCCCCCCCCCCCCC(=O)OCC(CC)CCCC (stereo not drawn),10.9%
14,C[C@@H]1[C@H](O)[C@@H](C)/C=C/C=C\C=C\C=C\C=C\C=C\C=C\[C@H](O[C@@H]2O[C@H](C)[C@@H](O)[C@H](N)[C@@H]2O)C[C@@H]2O[C@](O)(C[C@@H](O)C[C@@H](O)[C@H](O)CC[C@@H](O)C[C@@H](O)CC(=O)O[C@H]1C)C[C@H](O)[C@H]2C(=O)O (stereo in doubt),7.27%
15,CC(=O)OCCC1CCCCC1,-1.3%
16,CC(=O)OC(C)C[N+](C)(C)C (stereo not drawn),-0.583% [at 35.3 µM]
17,O=P(O)(O)Oc1ccccc1,0.329%
18,COC(C)(C)OC,0.894%
19,NC(=O)c1ccccc1[N+](=O)[O-],2.86%
20,C1=CCC2CC=CC2C1 (stereo not drawn),-3.4%

# Target: Cytochrome P450 3A4 (Homo sapiens) (UniProt P08684)
# Test: Cytochrome P450 Family 3 Subfamily A Member 4 (CYP3A4) small molecule antagonists: luciferase reporter qHTS assay (AID 1671201); note: potency is the fitted concentration of half-maximal effect
# Conditions: P450-Glo CYP3A4 enzyme, luciferin luminescence, 1 h; series mostly up to 115 µM; activity change, negative = inhibition: at the top concentration
# Method in brief: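 Enzyme and proluciferin substrate are mixed with test chemicals for 10 min, then NADPH regeneration system drives turnover for 1 h at room temperature. A detection reagent halts the reaction; luminescence after 20 min gives relative activity.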
# Sequence of Cytochrome P450 3A4 (Homo sapiens) (P08684 whole entry, looked up): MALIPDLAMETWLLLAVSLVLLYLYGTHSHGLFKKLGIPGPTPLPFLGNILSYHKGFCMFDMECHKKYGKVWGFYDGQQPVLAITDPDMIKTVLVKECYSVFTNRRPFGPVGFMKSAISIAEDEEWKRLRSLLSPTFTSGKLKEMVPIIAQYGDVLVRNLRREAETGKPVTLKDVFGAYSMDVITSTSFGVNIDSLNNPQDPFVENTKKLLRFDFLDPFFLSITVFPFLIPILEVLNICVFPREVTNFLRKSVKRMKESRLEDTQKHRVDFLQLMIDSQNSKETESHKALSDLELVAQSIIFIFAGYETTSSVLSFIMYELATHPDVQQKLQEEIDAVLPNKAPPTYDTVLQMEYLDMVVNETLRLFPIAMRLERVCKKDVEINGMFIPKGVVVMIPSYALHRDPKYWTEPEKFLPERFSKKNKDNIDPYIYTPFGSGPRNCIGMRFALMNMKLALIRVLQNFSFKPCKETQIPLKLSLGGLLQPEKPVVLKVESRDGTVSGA
SMILES,Potency,"activity change, negative = inhibition"
CC/C=C\C/C=C\C/C=C\CCCCCCCC(=O)OCC,72.7 µM (active),
CC1CCCO1 (stereo not drawn),,10%
CCC1CCC(CCC(=O)O)C1 (stereo not drawn),,36.6%
COc1ccc(CCN(C)CCCN2CCc3cc(OC)c(OC)cc3CC2=O)cc1OC,,-23.3% [at 52.9 µM]
Cc1cn([C@H]2C[C@H](F)[C@@H](CO)O2)c(=O)[nH]c1=O,,0.843% [at 52.9 µM]
Cc1ccccc1S(N)(=O)=O,,1.34%
CCSC(=O)N(CC)CC,,4.67%
Oc1ccc2c(c1)Cc1ccccc1-2,,-7.62%
CC1CCc2nccnc21 (stereo not drawn),,12.2%
CCCCCCCC/C=C/C(=O)O,,0.255% [at 52.9 µM]
CCOC(=O)N1CCC(Nc2ccc(Cl)cc2N)CC1,,-2.93% [at 52.9 µM]
O=C(O)c1cc(Cl)cc(Cl)c1O,,60%
CCN(CC)CCNC(=O)c1cc(Cl)c(N)cc1OC,,0.285% [at 52.9 µM]
CNC1CCCN(c2c(F)cc3c(=O)c(C(=O)O)cn(C4CC4)c3c2OC)C1 (stereo not drawn),,5.59% [at 52.9 µM]
CCOc1ncc(F)c(=O)[nH]1,,10% [at 52.9 µM]
CCCC(=O)OC(=O)CCC,,5.44%
CCOCCC(=O)OCC,,5%

SMILES,Potency,"activity change, negative = inhibition"
CCCCCCCC/C=C\CCCCCCCC(=O)OCCO,13.3 µM (active),
C=CC(=O)NC(C)C,,4.95%
O=C(Oc1ccccc1)c1ccc2ccccc2c1O,,26.3%
CCCCCCCC(=O)Oc1c(Br)cc(C#N)cc1Br,,68.1%
COc1ccc(C)cc1,,-4.02%
C=Cc1ccc(OC(C)=O)cc1,,6.28%
CC1C(C)(C)C2=C(C(=O)CCC2)C1(C)C (stereo not drawn),,-8.33%
CCCCCCOC(=O)CCCCC,,2.63%
CCCCCCCCCCCCCCCCCC(=O)OCC(CC)CCCC (stereo not drawn),,4.11%
C[C@@H]1[C@H](O)[C@@H](C)/C=C/C=C\C=C\C=C\C=C\C=C\C=C\[C@H](O[C@@H]2O[C@H](C)[C@@H](O)[C@H](N)[C@@H]2O)C[C@@H]2O[C@](O)(C[C@@H](O)C[C@@H](O)[C@H](O)CC[C@@H](O)C[C@@H](O)CC(=O)O[C@H]1C)C[C@H](O)[C@H]2C(=O)O (stereo in doubt),,15.5%
CNS(=O)(=O)c1cc(C(=O)N2CCC(CCN3C4CCC3CC(n3c(C)nc5ccccc53)C4)(c3cccc(F)c3)CC2)c(Cl)cc1F (stereo not drawn),,4.26%
CC(=O)OCCC1CCCCC1,,0.274%
CC(=O)OC(C)C[N+](C)(C)C (stereo not drawn),,10.8% [at 52.9 µM]
O=P(O)(O)Oc1ccccc1,,10.1%
COC(C)(C)OC,,6.65%
NC(=O)c1ccccc1[N+](=O)[O-],,1.71%
